The record followed here is the supplement of paper PMC10811239.

Where a name gives a salt, the structure may show the parent alone.

This test relates to LEGO organoid PT (PTEN-/-; TP53-/-). Briefly: bioluminescence (viable cell) signal fold change after vs before treatment, normalised to DMSO (ratio); higher = more tumour cell growth / less inhibition. The conditions noted are these: 10 µM; treatment time 6 days. The method, then: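 Luc2-labelled iPSC-derived glioblastoma-like organoids (LEGOs, genotypes PT = PTEN-/-;TP53-/-, PTCC = plus CDKN2A/B-/-, PTN = plus NF1-/-) were treated with 10 uM drug for 6 days (applied every other day) at 37 C. Bioluminescence imaging was done before treatment and 2 days after the last dose. BLI signals were normalised to the DMSO control on the same day and then to the pre-treatment signal (N=3).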
Consider `COc1cc2ncnc(Nc3ccc(F)c(Cl)c3)c2cc1OCCCN1CCOCC1` [Gefitinib], for which the bioluminescence amounted to 1.78.
The result for `OCCN1CCN(CCCN2c3ccccc3Sc3ccc(Cl)cc32)CC1` [Perphenazine] reads 0.743; that for `COCCOC(=O)C1=C(C)NC(C)=C(C(=O)OC(C)C)C1c1cccc([N+](=O)[O-])c1` (stereo not drawn) [Nimodipine], 1.49.
Then `CO/N=C(\C(=O)N[C@@H]1C(=O)N2C(C(=O)[O-])=C(CSc3nc(=O)c([O-])nn3C)CS[C@H]12)c1csc(N)n1.CO/N=C(\C(=O)N[C@@H]1C(=O)N2C(C(=O)[O-])=C(CSc3nc(=O)c([O-])nn3C)CS[C@H]12)c1csc(N)n1.O.O.O.O.O.O.O.[Na+].[Na+].[Na+].[Na+]` [Ceftriaxone sodium], with 0.964.
In the case of `NC(=O)OCC(COC(N)=O)c1ccccc1` [Felbamate], the bioluminescence amounted to 0.699.
For `O.O.O.O.[Li][O]C(=O)CC(O)(CC(=O)[O][Li])C(=O)[O][Li]` [Lithium citrate tetrahydrate], the bioluminescence was determined as 1.01.
Then `CS(=O)(=O)O.Cc1ccc(NC(=O)c2ccc(CN3CCN(C)CC3)cc2)cc1Nc1nccc(-c2cccnc2)n1` [Imatinib Mesylate], with 0.751.
The result for `NC(=O)N[C@@H](CCC(=O)O)C(=O)O` [Carglumic Acid] reads 1.27; that for `CS(=O)(=O)c1ccc(C2=C(c3ccccc3)C(=O)OC2)cc1` [Rofecoxib], 1.25; that for `NC[C@H]1CC[C@H](C(=O)O)CC1` [Amstat], 1.51.
On to `CCc1cc(/C(C)=N/OCc2ccc(C3CCCCC3)c(C(F)(F)F)c2)ccc1CN1CC(C(=O)O)C1` [Siponimod], for which the bioluminescence came out at 0.646.
The result for `O=c1[nH]c(=O)n(C2CCCO2)cc1F` (stereo not drawn) [Tegafur] reads 1.04.
Then `COc1cc(Nc2ncc(F)c(Nc3ccc4c(n3)N(COP(=O)(O)O)C(=O)C(C)(C)O4)n2)cc(OC)c1OC` [Fostamatinib], with 0.0894; and `COC(=O)/C=C/C(=O)OC` [Dimethyl fumarate], with 0.759.
The result for `CN1CCN2c3ncccc3Cc3ccccc3C2C1` (stereo not drawn) [Mirtazapine] reads 1.1.
Take `O=C1NC(=O)C(c2ccccc2)(c2ccccc2)N1` [Phenytoin]: the bioluminescence amounted to 0.795.
The result for `CC(C)Cc1ccc(C(C)C(=O)O)cc1` (stereo not drawn) [Ibuprofen] reads 1.56; that for `Cl.Nc1c2c(nc3ccccc13)CCCC2.O` [Tacrine hydrochloride hydrate], 0.719.
Then `Nc1ncn([C@H]2C[C@H](O)[C@@H](CO)O2)c(=O)n1` [Decitabine], with 1.2.
Then `C/C(O)=C(\C#N)C(=O)Nc1ccc(C(F)(F)F)cc1` [Teriflunomide], with 1.68; and `CC(=O)NCCCS(=O)(=O)[O-].CC(=O)NCCCS(=O)(=O)[O-].[Ca+2]` [Acamprosate calcium], with 2.61.
With `CN(Cc1cnc2nc(N)nc(N)c2n1)c1ccc(C(=O)N[C@@H](CCC(=O)O)C(=O)O)cc1` [Methotrexate], the bioluminescence amounted to 1.94.
Then `CC(=O)Nc1nnc(S(N)(=O)=O)s1` [Acetazolamide], with 1.6.
The result for `C[C@@H]1COCCN1c1cc(C2([S@](C)(=N)=O)CC2)nc(-c2ccnc3[nH]ccc23)n1` [Ceralasertib] reads 0.917; that for `CC(C(=O)O)c1cccc(C(=O)c2ccccc2)c1` (stereo not drawn) [Ketoprofen], 0.893.
Consider `Cn1c(=O)c2[nH]cnc2n(C)c1=O` [Theophylline], for which the bioluminescence was found to be 0.849.
Then `CCc1c2c(nc3ccc(OC(=O)N4CCC(N5CCCCC5)CC4)cc13)-c1cc3c(c(=O)n1C2)COC(=O)[C@]3(O)CC` [Irinotecan], with 2.7; and `CC(=O)OCC(=O)[C@@]1(O)[C@H](C)C[C@H]2[C@@H]3CCC4=CC(=O)C=C[C@]4(C)[C@@]3(F)[C@@H](O)C[C@@]21C` [Dexamethason acetate], with 1.76; and `CCOC(=O)OC(C)OC(=O)[C@@H]1N2C(=O)[C@@H](NC(=O)[C@H](N)c3ccccc3)[C@H]2SC1(C)C.Cl` (stereo partly drawn) [Bacampicillin hydrochloride], with 0.788.
Then `Cl.O=C1c2cccc3c2[C@H](CCC3)CN1[C@@H]1CN2CCC1CC2` [Palonosetron hydrochloride], with 1.19.
Then `CN(C)CCOC(C)(c1ccccc1)c1ccccn1.O=C(O)CCC(=O)O` (stereo not drawn) [Doxylamine succinate], with 0.83; and `CCN1CCN(C(=O)N[C@@H](C(=O)N[C@@H]2C(=O)N3[C@@H]2SC(C)(C)[C@@H]3C(=O)[O-])c2ccccc2)C(=O)C1=O.[Na+]` [Piperacillin sodium salt], with 1.08; and `NC(CO)(CO)CO.O=C(c1ccccc1)c1ccc2n1CCC2C(=O)O` (stereo not drawn) [Ketorolac tromethamine salt], with 1.75.
For `Cc1cccc(N(C)C(=S)Oc2ccc3ccccc3c2)c1` [Tolnaftate], the bioluminescence came to 1.01.
Then `CCCCCOC(=O)Nc1nc(=O)n([C@@H]2O[C@H](C)[C@@H](O)[C@H]2O)cc1F` [Capecitabine], with 2.21.
The result for `NCCS(=O)(=O)O` [Taurine] reads 1.84; that for `Nc1ccn([C@@H]2O[C@H](CO)[C@@H](O)[C@@H]2O)c(=O)n1` [Cytarabine], 1.82.
The result for `Cc1[nH]c(=O)c(C#N)cc1-c1ccncc1` [Milrinone] reads 1.11.
